For 108 sequences, z-score results are on record in PubChem BioAssay AID1508600 (Functional Genomics Laboratory (NCATS/FGL), 2020).

The whole screen tested about 53,000 sequences, of which about 3,700 (7%) were called active.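 Rule for the calls: active = gene knockdowns whose robust z-score for IL-1 alpha signal is at least 2 or at most -2, so actives lie on both sides; inactive = the rest.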 The full list was thinned out, with actives kept by preference.

A short description of the experiment: Components of the Cytosolic LPS Sensing Pathway: Gene Identification via Genome-wide siRNA Screen.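 Note: robust z of the log signal after scaling to non-targeting control siRNA wells of the plate.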 As to conditions: RAW264.7 macrophages, IL-1a HTRF, actives lie on both sides, screened at 100 nM (by protocol), cells primed 5 h with Pam3CSK4 first. The gist of the method:
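Using IL-1a HTRF as read-out, the screen measured release from RAW264.7 cells after 48h siRNA knockdown (100 nM), 5 h Pam3CSK4 priming and 24 h cytosolic LipidA. Values were expressed relative to negative-control wells as robust z-scores.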
Turning to GCACUGCUAUUUACAAAAATT against Tex16, the z-score was -1.73 (inactive).
As for GGAUGUACACAGAAGGCCATT against Sucnr1, the figure is 3.47 (active); as for GGAACUUUUCAUCCUGAAGTT against Fgl1, 0.0919 (inactive).
As for GCGCAGGAUGAGAAGUUCUTT against Slc43a3, the figure is 3 (active).
The figure for GGAAUCUCACCAAUCCAAATT against Rab14 is -0.364 (inactive); for GGUGUAACUGGGCUGCAUGTT against Avpi1 it is 0.269 (inactive); for GGACUACUCCAGAAAGCUUTT against Wdfy3 it is -0.0605 (inactive).
On to CCUAUGGCCAUGAUCCUUATT against Olfr575, for which the z-score was 1.29 (inactive).
As to GGUUUUCUAUGGAAGAGAUTT against Igdcc4, the z-score is 0.835 (inactive).
As for GGUGGAAAGUGCAUAGACATT against Notch3, the figure is 0.789 (inactive).
As for GCUUUACUCCAGAUGGAUCTT against Chaf1b, the figure is 3.23 (active).
For GGAAAACAGUGGUAGCUUATT against Cnp, the z-score is 0.187 (inactive).
As for GCCACUCCUAUGAGUGUUATT against Cdk18, the figure is 0.236 (inactive); as for GCUAACAGUAUCCUUAUUUTT against Vmn1r53, -0.436 (inactive).
The figure for GGGCAGGUUGUCUUUCUACTT against Plpp1 is 0.997 (inactive); for CCUAUAGCAGUGGUUUUCATT against Ece2 it is 2.22 (active); for GGAAAAAUACUCCAUAUUCTT against Enam it is 0.0353 (inactive).
As to GGAUAUGAAACACCAGAUCTT against Naip2, the z-score was -1.89 (inactive).
The figure for GGAGACAUAUGAGACUCUGTT against Fcer1g is 0.156 (inactive); for GGAAUACUGAAUUUAAGGATT against Olfr1416 it is 1.25 (inactive).
Take GGGCACACGUACCAACUAUTT against Mib2: the z-score is -0.458 (inactive).
As for CCAAAUGAGGCUACCACAATT against Socs7, the figure is -0.0785 (inactive); as for GGUAUUCUUCCUCCAUGGGTT against Olfr638, -3.22 (active).
The figure for GCCACUACUACAUCAAUGUTT against Mall is 1.24 (inactive).
The figure for GGCACUUAAGUAUUCUUCATT against Wac is -0.412 (inactive); for GGGAUCCAUCCUUAUUGUUTT against Ybx2 it is -0.101 (inactive).
In the case of GCUAGUUAUCUAAUCUCUGTT against Nuak1, the z-score was 2.79 (active).
As to GCUAUAUAAUGCUUAUGUGTT against Tpr, the z-score was -0.501 (inactive).
As for GCCUUUAAUACAUAGGCUUTT against Cxcl9, the figure is -0.381 (inactive).
For “CGGGAUAUCAUUCUCCAUATT against Lnpep”, the z-score is 0.62 (inactive).
As for GGCAAUCUACUCAUUGUUGTT against Olfr1239, the z-score was -0.719 (inactive).
The figure for CCUAUGAGUCUUACGUGAATT against Cyp4x1 is 0.693 (inactive).
As for GGAUGCUCACCUUCAAAUUTT against Il2, the figure is 2.33 (active); as for GCUUAUGCCAGUCUGUCAUTT against Hax1, -0.206 (inactive); as for GCAUUCAGACCAUGACACUTT against Trim30d, 0.914 (inactive).
The figure for GGGUUUCAGAACUGAGUUATT against Saa1 is -0.28 (inactive); for CGAAUUUUGGAGAUGUAUGTT against Ddias it is 0.376 (inactive).
Consider GGAAGGUAUCCACUGUGCATT against Nme6, for which the z-score is -1.46 (inactive).
The figure for GGUGAUGAUCCCAUGGGUUTT against Ube2g2 is -0.289 (inactive).
The figure for CCUGGUCACUCCAAACCCATT against Zfp950 is -2.11 (active).
As for GCAAACCUCAAUCUUGAAATT against Kif15, the figure is 0.297 (inactive).
In the case of CCUCAGAAAAAGCCUAUAGTT against Kcnj3, the z-score is -2.13 (active).
In the case of CCGCAUGGAGCAUCUAAUATT against Tuft1, the z-score is 0.04 (inactive).
As for GGAAUGGUUUUAUUUUUGGTT against Noa1, the z-score is -0.0245 (inactive).
For GCCAGUUUGUGUGCAAAAATT against Lrp1, the z-score is -0.551 (inactive).
The figure for GGACUCCGUCAUAUACGAATT against Olfr1102 is -0.187 (inactive); for GGCUUUGCUGAAUGUCUCATT against Nrn1l it is 0.443 (inactive).
As for GGGAGACUUGUCAUGCACATT against Slc45a2, the figure is 0.728 (inactive); as for GCGACUACAAGGAUACCCUTT against Krt71, 0.169 (inactive).
As for GGUAGUUGUGCCAGAAAAATT against Garre1, the figure is 0.0675 (inactive); as for GGAAUUAACAGAGAAGAAATT against Rgs13, -0.848 (inactive).
GGUCGUGUUCGAGCAAACCTT against Tpi1: the z-score was -0.725 (inactive).
As for GCACUUGUGACUUAUUGGATT against Vmn2r-ps11, the figure is 0.506 (inactive).
For GGGAUUCGAAGGACAAUAGTT against Vmn1r211, the z-score was -2.07 (active).
Turning to GGGUUCAGGAGAACUAACUTT against Tmem40, the z-score was -1.92 (inactive).
The figure for CCUACUACUUCGUUAUCCGTT against Chrna2 is 0.447 (inactive); for GCCAUUAACUAUGGGACCUTT against Lck it is -0.0729 (inactive).
As for GGACUGAGGAGAGCAAUAUTT against Cts6, the figure is -1.29 (inactive); as for GGAGCUGAGAAACAAGAUUTT against Bspry, -0.972 (inactive); as for CCAAACUUACAAAUAUGCGTT against Sgpp1, 1.35 (inactive).
The figure for GAACUCUCUCUUCAUCUGGTT against Cd300ld3 is 2.18 (active).
With GGGACAUAUUGUUUCCCUUTT against Tmco5b, the z-score was 0.777 (inactive).
The figure for GGGUGAAUUUUGUUUUUGUTT against Kcnj14 is 3.05 (active).
Take CGACAUUUGUGUUAACCAUTT against Gprc5c: the z-score is -0.483 (inactive).
Take GCAUAGGGUCAUUUCAAGCTT against Kif23: the z-score is 0.0957 (inactive).
For the sequence GCAUUUGUGGCCUAUGCUCTT against Naprt, the z-score was -2.16 (active).
The figure for GGAUACAAGAAACCUUAAGTT against Os9 is 1.09 (inactive); for GGUGCAAAGCUUGAAAAUGTT against Gpr150 it is -0.324 (inactive).
For the sequence CCACAGAGUUCCUAUACAATT against Pfkl, the z-score is -2.52 (active).
As to GGAGAAAAGGAAGUUGAGGTT against Bnip3l, the z-score is -1.76 (inactive).
Turning to GCAGAAAAACCUGUGAAAATT against Pcnp, the z-score was 1.57 (inactive).
As for GGACCUGCUCUUGGUCAUUTT against Fam118a, the figure is 0.461 (inactive); as for GCCGUAGAUUUCCUUGAGUTT against Isca1, -0.0435 (inactive).
As for GGAAGUAGGACUAGCCAUCTT against Akr1c6, the figure is 3.37 (active); as for GGUAUGGAUGCUUGAGAAATT against Ccdc77, -1.15 (inactive); as for GGCAGUAACUUAAAACAGATT against Mecp2, -0.139 (inactive).
For the sequence GGAUUUCUCGGAAGUCGAGTT against Cd3e, the z-score was 0.517 (inactive).
For GGACUCCAACCACACUAUCTT against Rab4b, the z-score is 0.847 (inactive).
Regarding GGUAUGUAACGGUAUUUAATT against Gja1, the z-score is 2.66 (active).
The figure for GCGACUCCCACAUACUCAGTT against Muc19 is -0.215 (inactive); for “GGCUAUGUAGAUCUUGUCATT against Cyb5r1” it is -1.09 (inactive); for GCAAGUAACUACCAGAGUATT against Cfap20 it is -0.488 (inactive).
As for CCUCACAAAUAUACAGUUCTT against Pira2, the figure is 0.519 (inactive); as for CGCUAUGAGGCAGCUAAUUTT against Psma6, -2.27 (active).
As for GGAAGAGGCUAUUGCAUCGTT against Atrnl1, the figure is -0.768 (inactive); as for CCUAUGUAUCUCAUCGCUGTT against Sox11, 0.819 (inactive).
As to CAGCUUGUGCUCGAGUAAATT against Gm3579, the z-score is -1.14 (inactive).
For GGAUGUUAACAUUGAGCAATT against Asb11, the z-score was -0.0828 (inactive).
The figure for CCCUAAGAGAGCCUAAAACTT against Serpina3c is -1.12 (inactive); for GGACAAAUGGGUAUUAUCUTT against Phxr4 it is -1.01 (inactive).
As to GAUAAUUUGCACAUCCUCUTT against Nrn1l, the z-score is -0.999 (inactive).
As for GGAUGUGCUGACCUUACAGTT against Gaa, the figure is 2.35 (active).
The figure for GCUCAAUAGCUCAAAGUUUTT against Chsy3 is -0.197 (inactive); for GGUGUUGUUUCGAAUUAUUTT against Xrn1 it is 0.44 (inactive); for GGAAAUUGUCAGGUCCUACTT against Rad50 it is 2.94 (active).
As for GCACCCAUAUCAACGAGGUTT against Olfr924, the figure is 0.484 (inactive).
For CCAUGGACUUUCUCGAAGATT against Ceacam11, the z-score is 0.612 (inactive).
In the case of GGUUUUGGUAUCUCCAUGGTT against Olfr2, the z-score is -0.48 (inactive).
For GCAGUAACUCCGGUAGUAGTT against Daxx, the z-score is 5.84 (active).
The figure for GCCGGAUGAAGGACUUUACTT against Dcc is -1.98 (inactive); for CCAGAUUGUCACUUGCUACTT against Skint3 it is 1.25 (inactive); for GGCCCAGUCCGAUAUUCUATT against Phxr4 it is -0.797 (inactive).
The figure for CCUGUGGAUUACGGCCUCATT against Ube3b is -0.282 (inactive); for GGGAAAAUAUCUCAUAUCATT against Colec10 it is -0.944 (inactive); for CGAUUACUUGGAAAACCAATT against Ifne it is -1.21 (inactive).
The figure for CGGUGGAAUUCGUUAGAAGTT against Ireb2 is -0.183 (inactive); for GGUUCCAACAAUUGUAAAGTT against Chl1 it is -0.00378 (inactive).
As to CCUGCUCAACGGAGACCAUTT against Hmx3, the z-score is 3.47 (active).
